Reference: PubChem BioAssay AID652154 (Broad Institute, 2013)
Screen size: about 360,000 compounds; about 4,200 (1.2%) were called active. This is one part of a sample in which actives are shown more often than they occur.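 Rule for the calls: active = mean replicate inhibition at least 60% with every replicate also reaching 60%; inconclusive = only one of the two criteria is met; inactive = mean below 60% and not all replicates reaching 60%.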

Test: PAX8 transcriptional activity inhibition in RMG-I – RMG-I cells, luciferase, single concentration, primary screen (AID 652154);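 note: luciferase light reporting Pax8 driven TPO promoter activity; plate controls were median of neutral control wells for no effect and mitoxantrone controls for full effect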
Conditions: RMG-I TPO-luciferase reporter, SteadyGlo, 24 h; at 12.6 µM; stronger effect = higher value

inhibition, active:
C[C@H](CO)N1C[C@H](C)[C@H](CN(C)Cc2ccc(Cl)c(Cl)c2)OCCCC[C@H](C)Oc2ccc(NC(=O)NC3CCCCC3)cc2C1=O 92.7%
C[C@H](CO)N1C[C@H](C)[C@@H](CN(C)S(=O)(=O)c2cccc(F)c2)OCc2ccccc2-c2c(n(C)c3ccccc23)C1=O 83.4%
CN1CCN(CCCNC(=O)c2ccc(/C=C3\Oc4ccccc4N(Cc4ccc(Cl)cc4)C3=O)cc2)CC1 100%
CC1(C)CC(N2CCN(C(c3ccccc3)c3ccccc3)CC2)=CC(=[N+]2CCCCC2)C1 94.1%
COC(=O)C(CC#Cc1ccc2c(c1)[C@]1(C(=O)N2)[C@H](c2ccccc2OCCO)N2[C@H](c3ccccc3)[C@H](c3ccccc3)OC(=O)[C@H]2[C@@H]1C(N)=O)C(=O)OC 92.9%
CCOC(=O)Nc1ccc2c(c1)N(C(=O)CCCl)c1ccccc1[S@]2=O 120%
C[C@H]1CCCCO[C@@H](CN(C)C(=O)Nc2cccc3ccccc23)[C@@H](C)CN([C@@H](C)CO)C(=O)c2cc(NS(=O)(=O)c3ccc(Cl)cc3)ccc2O1 71.8%
OC[C@@H]1CN(Cc2ccc(-c3ccccc3)cc2)C[C@H](n2cnc3c(NC4CCCC4)ncnc32)O1 64.7%
C[C@@H]1CCCCO[C@H](CN(C)C(=O)C2CCCCC2)[C@@H](C)CN([C@@H](C)CO)C(=O)c2cc(NC(=O)Nc3ccccc3)ccc2O1 80.3%
Cc1cccc(NC(=O)c2ccc([N+](=O)[O-])o2)c1 86.2%
C[C@H]1CN([C@@H](C)CO)S(=O)(=O)c2ccc(C#Cc3ccncc3)cc2O[C@@H]1CN(C)C(=O)Nc1ccc2c(c1)OCO2 101%

inhibition, inactive:
C[C@H](CO)N1C[C@H](C)[C@@H](CN(C)Cc2ccccn2)Oc2ncc(C3=CCCC3)cc2C1=O -41%
O=C(Nc1cccc(F)c1)N[C@@H]1CC[C@@H](CCn2cc(Cc3ccccc3)nn2)O[C@@H]1CO 3.01%
C[C@H]1CN([C@@H](C)CO)C(=O)c2cccc(NC(=O)c3ccncc3)c2O[C@H]1CN(C)C -1.05%
CO[C@H]1CN(C)C(=O)c2ccc(NC(=O)C3CC3)cc2OC[C@@H](C)N(C(=O)CN2CCOCC2)C[C@H]1C 8.74%
CC(C)NC(=O)N[C@H]1CC[C@@H](CC(=O)NCc2ccc(Oc3ccccc3)cc2)O[C@@H]1CO -20.9%
C[C@H](NC(=O)C[C@H]1C=C[C@H](NS(=O)(=O)c2cccc(F)c2)[C@@H](CO)O1)c1ccccc1 -17.2%
C[C@@H]1CN([C@@H](C)CO)C(=O)Cc2cc(NC(=O)CCN3CCOCC3)ccc2O[C@@H]1CN(C)CC1CC1 -46.4%
Cc1ccc(S(=O)(=O)N(C)C[C@H]2Oc3ccc(NS(=O)(=O)c4ccccc4)cc3CC(=O)N([C@@H](C)CO)C[C@H]2C)cc1 -2.41%
O=C(C[C@@H]1CC[C@H]2[C@@H](COC[C@@H](O)CN2C(=O)c2ccc3c(c2)OCO3)O1)NC1CCCC1 -8.12%
C[C@H]1CN([C@@H](C)CO)S(=O)(=O)c2ccc(C3=CCCC3)cc2O[C@H]1CN(C)C(=O)Cc1ccncc1 1.78%
Cc1ccc(S(=O)(=O)Nc2cccc3c2O[C@@H](CN(C)S(=O)(=O)c2c(C)noc2C)[C@@H](C)CN([C@H](C)CO)C3=O)cc1 -20.1%
COc1ccc(CNC(=O)CCCn2nc(C)c([N+](=O)[O-])c2C)cc1 2.46%
Cc1noc(C)c1NC(=O)Nc1ccc2c(c1)C(=O)N([C@@H](C)CO)C[C@@H](C)[C@@H](CN(C)CC1CCCCC1)O2 -11.2%
C[C@H]1CCCCO[C@H](CN(C)Cc2ccccc2)[C@@H](C)CN([C@@H](C)CO)C(=O)c2cc(NC(=O)NC3CCCCC3)ccc2O1 5.95%
COc1ccc(NC(=O)Nc2ccc3c(c2)C(=O)N([C@H](C)CO)C[C@H](C)[C@@H](CN(C)C(=O)NC2CCCCC2)OCCCC[C@@H](C)O3)cc1 19.9%
CN1C[C@H](O)COC[C@H]2O[C@H](CC(=O)NC3CCC3)CC[C@@H]21 -17.3%
CC(=O)N(C)C[C@@H]1Oc2ncc(C#Cc3ccc(F)cc3)cc2C(=O)N([C@H](C)CO)C[C@@H]1C -8.23%
C/C=C/c1ccccc1[C@@H]1[C@@H](CO)N(S(=O)(=O)c2cccc(F)c2)[C@H]1C#N -12.9%
O=C(C[C@@H]1C[C@@H]2c3cc(NS(=O)(=O)c4ccc(F)cc4)ccc3O[C@@H]2[C@H](CO)O1)N1CCCCC1 9.01%
CCCNC(=O)N1CC2(C1)[C@H](c1ccccc1)[C@@H](CO)N2Cc1cccc(Cl)c1 8.51%
CN(C)CC#Cc1ccc([C@@H]2[C@H](CO)N3C(=O)CN(C(=O)Cc4cccnc4)C[C@@H]23)cc1 17.8%
C[C@@H]1CCCCO[C@@H](CN(C)C(=O)C2CCCCC2)[C@H](C)CN([C@H](C)CO)C(=O)c2cc(NC(=O)Cc3ccccc3)ccc2O1 -7.3%
C[C@@H]1CN([C@H](C)CO)S(=O)(=O)c2ccc(C#CCC3CCCC3)cc2O[C@H]1CN(C)C(=O)CC1CC1 23.3%
O=C(NCCc1ccccc1)c1cccc(NC(=O)c2ccccc2)c1 -77.4%
COc1cccc(-c2cnc3c(c2)C(=O)N([C@@H](C)CO)C[C@@H](C)[C@@H](CN(C)Cc2ccc(C(=O)O)cc2)O3)c1 -16.9%
COc1ccc(N(C)C(=O)CCS(=O)(=O)c2cccc3nsnc23)cc1 1.7%
O=C(O)C(=Cc1ccc([N+](=O)[O-])cc1)CCc1ccccc1 8.95%
Cc1cccc(NC(=O)C2CCN(S(=O)(=O)c3cccc4cccnc34)CC2)c1 11.9%
CO[C@H]1CN(C)C(=O)c2ccc(NC(=O)CC(F)(F)F)cc2OC[C@@H](C)N(C(=O)c2ccccc2F)C[C@@H]1C -20.3%
O=C(C1CCOCC1)N1CC(=O)N2[C@H](CO)[C@H](c3ccc(C#Cc4cccc(F)c4)cc3)[C@H]2C1 -14.5%
C[C@@H]1CN([C@H](C)CO)C(=O)Cc2cc(NC(=O)CCN3CCOCC3)ccc2O[C@H]1CN(C)Cc1ccncc1 -2.37%
Cc1noc(C)c1S(=O)(=O)Nc1ccc2c(c1)C(=O)N([C@H](C)CO)C[C@@H](C)[C@@H](CN(C)Cc1ccccc1)OCCCC[C@@H](C)O2 15.9%
Cc1ccc(S(=O)(=O)N(C)C[C@@H]2Oc3cc(C4=CCCC4)ccc3S(=O)(=O)N([C@@H](C)CO)C[C@@H]2C)cc1 36.4%
CCCNC(=O)Nc1ccc2c(c1)C(=O)N(C)C[C@@H](OC)[C@H](C)CN(C(=O)C1CCCCC1)[C@H](C)CO2 12.3%
